The values that follow come from PubChem BioAssay (NCATS).

Records with an inconclusive call do not appear. Calls of active or inactive are those of the source. Calls come from the whole dose curve; as a rule, active = well fitted curve in the direction sought with a large enough effect; inconclusive = small, poorly fitted or top-dose-only effect, or another doubt; inactive = no such curve, though single readings can be large; an effect the other way counts as inactive or inconclusive.

Test [1] has as its target ATP-dependent 6-phosphofructokinase (Trypanosoma brucei brucei) (UniProt O15648). The test can be described thus: qHTS Assay to Find Inhibitors of T. brucei phosphofructokinase: hit validation (AID 492961).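 Note: luminescence reports ADP formed as PFK phosphorylates fructose-6-phosphate with ATP; series mostly up to about 51 µM.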 Put shortly: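 Inhibition of parasite PFK is measured as reduced ADP formation, quantified via luciferase after ATP depletion. Assay used 0.1 mM ATP, 0.5 mM F6P, 1.25 nM enzyme, 45 min incubation.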
(qHTS replaces the single test concentration by a dilution series.)

Test [2] deals with Thioredoxin reductase 1, cytoplasmic (Rattus norvegicus) (UniProt O89049). The test can be described thus: qHTS Assay for Inhibitors of Mammalian Selenoprotein Thioredoxin Reductase 1 (TrxR1) (AID 488773). Note: nearly all actives have a fitted effect of over 40% in size. Note: potency is the fitted concentration of half-maximal effect. The following applies: Potency: inhibition. Put shortly: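 Inhibition is scored from the loss of NADPH fluorescence between first and last reads of an 8-min kinetic run. Selenite (400 uM) was the substrate, added after 15 min compound preincubation at room temperature.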
Sequence of Thioredoxin reductase 1, cytoplasmic (Rattus norvegicus) (O89049 whole entry, looked up): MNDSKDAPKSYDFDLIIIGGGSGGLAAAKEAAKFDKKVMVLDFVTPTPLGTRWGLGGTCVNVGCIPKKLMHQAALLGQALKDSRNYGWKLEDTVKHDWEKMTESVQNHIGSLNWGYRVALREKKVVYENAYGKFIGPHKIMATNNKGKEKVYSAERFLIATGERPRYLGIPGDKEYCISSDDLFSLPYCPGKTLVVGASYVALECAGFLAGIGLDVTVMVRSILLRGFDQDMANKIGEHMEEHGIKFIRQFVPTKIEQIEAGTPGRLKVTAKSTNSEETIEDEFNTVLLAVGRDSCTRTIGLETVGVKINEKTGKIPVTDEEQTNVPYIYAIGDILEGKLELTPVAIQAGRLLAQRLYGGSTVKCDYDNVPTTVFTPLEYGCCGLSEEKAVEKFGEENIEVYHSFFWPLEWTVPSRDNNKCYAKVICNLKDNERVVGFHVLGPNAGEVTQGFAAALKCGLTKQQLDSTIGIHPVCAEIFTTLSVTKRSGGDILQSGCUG

The target in test [3] is Flap endonuclease 1 (Homo sapiens) (UniProt P39748). The test can be described thus: qHTS Validation Assay for the Inhibitors of Human Flap endonuclease 1 (FEN1) (AID 488816). An outline of the steps: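 Enzyme reagent 10 nM; cpds pinned; 15 min RT preinc.; substrate 50 nM final; reads t=0 and 15 min; no-enzyme buffer wells as neg. control; normalized data, 4-parameter Hill fit.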
Sequence of Flap endonuclease 1 (Homo sapiens) (P39748 whole entry, looked up): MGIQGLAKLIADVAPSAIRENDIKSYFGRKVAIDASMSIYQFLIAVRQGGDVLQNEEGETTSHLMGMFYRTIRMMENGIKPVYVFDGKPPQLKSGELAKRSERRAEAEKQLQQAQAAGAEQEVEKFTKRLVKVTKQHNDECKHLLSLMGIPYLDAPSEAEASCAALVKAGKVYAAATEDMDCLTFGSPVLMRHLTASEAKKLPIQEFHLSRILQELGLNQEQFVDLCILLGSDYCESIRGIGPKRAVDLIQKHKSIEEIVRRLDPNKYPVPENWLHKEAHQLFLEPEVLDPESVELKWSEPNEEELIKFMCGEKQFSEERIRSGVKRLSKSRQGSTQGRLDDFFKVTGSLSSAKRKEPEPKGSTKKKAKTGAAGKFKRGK

The target of test [4] is Chromobox protein homolog 1 (Homo sapiens) (UniProt P83916). The test can be described thus: qHTS Validation Assay for Inhibitors of HP1-beta Chromodomain Interactions with Methylated Histone Tails (AID 488953). Note: nearly all actives have a fitted effect of over 50% in size. Note: potency is the fitted concentration of half-maximal effect. Put shortly: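 AlphaScreen proximity signal from streptavidin donor and nickel chelate acceptor beads (final 10 ug/mL) after 30 min dark incubation. Compounds had 30 min at room temperature with preformed complex of 50 nM HP1-beta and 50 nM b-H3(1-18)K9me3 in PBS pH 7.4 with 0.01% Tween-20.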
Sequence of Chromobox protein homolog 1 (Homo sapiens) (P83916 whole entry, looked up): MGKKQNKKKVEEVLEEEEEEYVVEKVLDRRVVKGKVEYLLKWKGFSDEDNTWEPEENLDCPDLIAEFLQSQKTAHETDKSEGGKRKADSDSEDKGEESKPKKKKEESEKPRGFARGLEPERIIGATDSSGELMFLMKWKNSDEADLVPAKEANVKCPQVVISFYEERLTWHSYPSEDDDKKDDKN

Test [5] addresses Methanococcus maripaludis chaperonin (MmCpn) (UniProt Q6LX38). Kind of test: High-Throughput Screening for Modulators of Cytosolic Chaperonin Activity: MmCpn Primary Screen (AID 488978).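 Note: 50 nM MmCpn enzyme hydrolysing 30 µM ATP at 37 °C.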 Put shortly: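 Steps: chaperonin 50 nM final; add compound, 5 min RT; start with ATP, 30 uM final; hold 10 min at 37C; add ADP Transcreener HTRF reagent, 5 min; read ex 320, em 590 and 665 nm.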

Test [6] addresses Transient receptor potential cation channel subfamily V member 1 (Homo sapiens) (UniProt Q8NER1). The test can be described thus: HTS Assay for Compounds that Act as Enhancers of the Vanilloid Receptor 1 (AID 488979). An outline of the steps:
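TRPV1 cells loaded with Fluo-8 calcium dye; compound added and Ca2+ signal (ex 480/em 520 nm) followed 3 min, then capsaicin at EC20 added and read 2 more min to detect enhancement.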

Test [7] has as its target Thyrotropin receptor (Homo sapiens) (UniProt P16473). Kind of test: qHTS Assay for Antagonists of the Thyroid Stimulating Hormone Receptor (AID 488980). Note: series mostly up to about 58 µM. Put shortly:
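Readout is cAMP by HTRF competition between cellular cAMP and cAMP-d2 for a cryptate-labelled antibody. Antagonism was assessed in TSHR-transfected HEK293 cells stimulated with 4 nM TSH (EC80, final) in the presence of RO 20-1724.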

Test [8] has as its target D(1A) dopamine receptor (Homo sapiens) (UniProt P21728). The test can be described thus: HTS Assay for Allosteric Agonists of the Human D1 Dopamine Receptor: Primary Screen for Agonists (AID 488981). Put shortly:
(§1)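 Tetracycline-induced HEK293 Trex D1 cells with forced coupling to calcium, loaded with no-wash calcium dye; kinetic fluorescence read 180 s after compound addition for agonism, then a further 180 s after an EC20 dopamine challenge for potentiation.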

Test [9] has the same target. The test can be described thus: HTS Assay for Allosteric Agonists of the Human D1 Dopamine Receptor: Primary Screen for Potentiators (AID 488982). Put shortly: as §1
Test [10] has the same target. Kind of test: HTS Assay for Allosteric Agonists of the Human D1 Dopamine Receptor: Primary Screen for Antagonists (AID 488983).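 Note: calcium flux response to an EC80 dopamine challenge measured with no-wash dye; nearly all actives have a fitted effect of over 65% in size.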 Note: potency is the fitted concentration of half-maximal effect. An outline of the steps:
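Calcium-flux read-out in inducible HEK293 T-REx cells expressing D1, dye-loaded 30–90 min at room temperature. Kinetic reads: 180 s after compound (agonist phase), then 180 s after an EC80 dopamine challenge.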

Sequence of Methanococcus maripaludis chaperonin (MmCpn) (Q6LX38 1-543): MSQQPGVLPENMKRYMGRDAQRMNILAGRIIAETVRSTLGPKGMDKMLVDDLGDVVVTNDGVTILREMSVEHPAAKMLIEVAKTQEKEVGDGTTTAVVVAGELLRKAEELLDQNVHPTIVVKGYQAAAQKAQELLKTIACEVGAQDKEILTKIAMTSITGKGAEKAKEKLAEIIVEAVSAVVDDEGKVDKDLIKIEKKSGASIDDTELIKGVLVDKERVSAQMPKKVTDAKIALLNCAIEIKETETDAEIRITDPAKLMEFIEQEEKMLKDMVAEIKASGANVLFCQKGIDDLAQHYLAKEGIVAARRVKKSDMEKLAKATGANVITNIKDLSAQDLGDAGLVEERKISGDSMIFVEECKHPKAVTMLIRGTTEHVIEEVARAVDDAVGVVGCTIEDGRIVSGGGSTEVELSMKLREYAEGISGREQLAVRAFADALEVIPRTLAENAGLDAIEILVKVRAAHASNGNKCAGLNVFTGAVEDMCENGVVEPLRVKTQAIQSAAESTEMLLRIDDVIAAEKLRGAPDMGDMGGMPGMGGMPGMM
Sequence of Thyrotropin receptor (Homo sapiens) (P16473 whole entry, looked up): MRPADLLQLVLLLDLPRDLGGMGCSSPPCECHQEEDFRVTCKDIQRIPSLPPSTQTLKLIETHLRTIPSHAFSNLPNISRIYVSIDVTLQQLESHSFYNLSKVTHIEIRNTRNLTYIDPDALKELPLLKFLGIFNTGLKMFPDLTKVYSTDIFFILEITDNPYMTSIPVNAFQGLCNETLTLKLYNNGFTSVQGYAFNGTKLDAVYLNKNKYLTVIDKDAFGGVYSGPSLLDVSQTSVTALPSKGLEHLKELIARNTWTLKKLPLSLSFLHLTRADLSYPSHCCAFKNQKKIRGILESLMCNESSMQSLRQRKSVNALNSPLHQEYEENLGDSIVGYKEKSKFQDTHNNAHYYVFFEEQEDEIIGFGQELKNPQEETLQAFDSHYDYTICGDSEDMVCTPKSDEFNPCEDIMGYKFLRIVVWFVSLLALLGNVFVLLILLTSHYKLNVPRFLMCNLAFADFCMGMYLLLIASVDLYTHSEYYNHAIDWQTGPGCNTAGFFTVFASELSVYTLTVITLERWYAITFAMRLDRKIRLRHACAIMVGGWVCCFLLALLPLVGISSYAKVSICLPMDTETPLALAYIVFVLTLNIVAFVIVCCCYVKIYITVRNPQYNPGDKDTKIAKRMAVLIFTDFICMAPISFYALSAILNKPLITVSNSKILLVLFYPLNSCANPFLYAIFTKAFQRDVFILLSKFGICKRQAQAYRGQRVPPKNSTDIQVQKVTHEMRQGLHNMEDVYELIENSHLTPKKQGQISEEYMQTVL
Sequence of D(1A) dopamine receptor (Homo sapiens) (P21728 whole entry, looked up): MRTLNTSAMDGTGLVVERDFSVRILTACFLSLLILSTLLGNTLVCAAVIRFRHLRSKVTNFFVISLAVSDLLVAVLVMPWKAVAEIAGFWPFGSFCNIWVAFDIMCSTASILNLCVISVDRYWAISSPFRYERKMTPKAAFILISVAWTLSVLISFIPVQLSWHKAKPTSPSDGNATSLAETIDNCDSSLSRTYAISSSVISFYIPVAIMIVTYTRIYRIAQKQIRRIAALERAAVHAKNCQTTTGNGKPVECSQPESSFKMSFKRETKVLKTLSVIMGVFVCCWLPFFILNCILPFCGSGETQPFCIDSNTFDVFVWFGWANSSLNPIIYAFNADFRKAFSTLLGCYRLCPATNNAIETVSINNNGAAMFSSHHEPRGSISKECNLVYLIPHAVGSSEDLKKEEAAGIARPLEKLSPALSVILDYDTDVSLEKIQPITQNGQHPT
Sequence of Transient receptor potential cation channel subfamily V member 1 (Homo sapiens) (Q8NER1 whole entry, looked up): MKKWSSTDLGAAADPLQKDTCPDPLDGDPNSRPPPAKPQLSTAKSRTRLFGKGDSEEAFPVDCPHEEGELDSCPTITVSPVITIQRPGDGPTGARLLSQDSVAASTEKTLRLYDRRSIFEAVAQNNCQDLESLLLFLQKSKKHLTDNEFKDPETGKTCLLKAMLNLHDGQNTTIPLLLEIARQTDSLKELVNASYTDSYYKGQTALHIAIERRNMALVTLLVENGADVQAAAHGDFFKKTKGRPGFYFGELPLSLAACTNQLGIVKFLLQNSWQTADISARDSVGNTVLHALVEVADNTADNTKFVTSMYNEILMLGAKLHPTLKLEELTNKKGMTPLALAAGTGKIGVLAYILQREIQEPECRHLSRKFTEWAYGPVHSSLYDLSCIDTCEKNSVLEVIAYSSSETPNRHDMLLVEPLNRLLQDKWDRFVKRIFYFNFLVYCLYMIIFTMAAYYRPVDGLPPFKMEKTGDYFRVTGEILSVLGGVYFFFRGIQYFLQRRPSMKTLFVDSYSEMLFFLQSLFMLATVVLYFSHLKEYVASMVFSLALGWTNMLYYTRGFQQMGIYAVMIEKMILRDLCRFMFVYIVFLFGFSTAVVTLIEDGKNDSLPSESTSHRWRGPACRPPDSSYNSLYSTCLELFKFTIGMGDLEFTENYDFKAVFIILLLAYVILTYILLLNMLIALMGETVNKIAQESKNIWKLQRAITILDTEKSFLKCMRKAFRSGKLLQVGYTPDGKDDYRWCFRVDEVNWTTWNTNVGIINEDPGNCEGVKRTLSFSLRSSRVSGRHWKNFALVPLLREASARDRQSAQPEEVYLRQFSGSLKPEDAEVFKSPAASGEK
Sequence of ATP-dependent 6-phosphofructokinase (Trypanosoma brucei brucei) (O15648 whole entry, looked up): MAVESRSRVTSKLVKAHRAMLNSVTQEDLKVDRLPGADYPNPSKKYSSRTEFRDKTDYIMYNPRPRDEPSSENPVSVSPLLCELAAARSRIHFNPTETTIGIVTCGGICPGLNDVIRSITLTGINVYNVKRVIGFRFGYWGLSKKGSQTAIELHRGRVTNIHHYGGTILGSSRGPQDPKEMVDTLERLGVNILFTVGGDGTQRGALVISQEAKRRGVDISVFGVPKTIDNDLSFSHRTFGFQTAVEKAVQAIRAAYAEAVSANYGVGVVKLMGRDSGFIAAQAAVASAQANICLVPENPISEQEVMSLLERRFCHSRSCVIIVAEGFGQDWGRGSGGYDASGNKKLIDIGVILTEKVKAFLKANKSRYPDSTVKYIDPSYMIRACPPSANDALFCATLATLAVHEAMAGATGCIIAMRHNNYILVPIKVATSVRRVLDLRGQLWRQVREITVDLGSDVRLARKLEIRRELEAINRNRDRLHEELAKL

For `O=S(=O)(O)c1ccc2nc(-c3ccccc3)[nH]c2c1`, the result in [1] was inactive.
Regarding `CC(NCCC(c1ccccc1)c1ccccc1)c1ccccc1` (stereo unspecified), the compound was classed as inactive in test [1].
As for `Cn1cnc2c(NCc3ccccc3)nc(NCCO)nc21`, the Potency result in [2], in [4] and in test [10] was “inactive” throughout. Also, the result in test [3], in [5], in [6], in test [7], in test [8] and in [9] was inactive.
Turning to `CCCCCCCCCCCCCC[N+](C)(C)C`, the result in test [1] was inactive.
Same read-out and setting: the same measure for `Nc1ncnc2nc[nH]c12`: “inactive”.
For `C[C@]12CCC(=O)C=C1CC[C@@H]1[C@@H]2[C@@H](O)C[C@@]2(C)[C@H]1CC[C@]2(O)C(=O)COC(=O)CCC(=O)O`, the outcome in test [6] and in test [7] was inactive.
In the case of `Nc1c2ccccc2nc2ccccc12`, the result in [1] was inactive.
For `O=C1NC(=O)/C(=C/c2ccc3c(c2)OC(F)(F)O3)S1`, the Potency result in [2] and in test [10] was “inactive” each time. The compound was called inactive in test [3], in test [5], in test [8] and in test [9].
For `Cc1nn(-c2ccccc2)c(C)c1/C=N/N1CCN(Cc2ccccc2)CC1`, the Potency result in [2] and in [10] was “inactive” throughout. In addition, the call in test [3], in test [5], in test [8] and in test [9] was inactive. Further, the Potency in [4] is 39.8 µM (active).
Consider `Nc1ccc2cc3ccc(N)cc3nc2c1`, for which, in test [1], the compound was classed as inactive.
As to `COc1ccccc1N1CCN(CCN2C(=O)CC3(CCCC3)CC2=O)CC1`, the Potency result in [2], in test [4] and in test [10] was “inactive” in each case. The compound was classed as inactive in test [3], in test [5], in [6], in test [7], in [8] and in test [9].
`CN1CCC(Nc2ncc3ncnc(Nc4ccc(F)c(Cl)c4)c3n2)CC1`: the result in [1] was inactive.
With `COC(=O)C1=CO[C@@H](O)[C@@H]2C(CO)=CC[C@H]12`, the Potency entry in test [2], in [4] and in test [10] was “inactive” in each case. Also, the compound was called inactive in test [3], in test [5], in [8] and in [9].
Take `Nc1ncnc2n[nH]c(Nc3ccc(F)cc3)c12`: the Potency result in test [2], in [4] and in test [10] was “inactive” throughout. Also, the compound was classed as inactive in test [3], in test [5], in [8] and in test [9].
For the compound `CCN(CC)CCNC(=O)c1ccc(NS(C)(=O)=O)cc1`, the Potency entry in test [2], in test [4] and in test [10] was “inactive” in each case. For the same compound, the call in test [3], in test [5], in test [8] and in test [9] was inactive.
Regarding `COc1cccc2c1[C@@H]1CN(CCCCn3c(=O)[nH]c4c(sc5ncc(-c6ccccc6)nc54)c3=O)C[C@@H]1CO2`, the Potency result in test [2] and in [10] was “inactive” in each case. The compound was classed as inactive in test [3], in test [5], in [6], in [7], in test [8] and in test [9]. Moreover, the Potency in test [4] is 22.4 µM (active).
As for `O=C1NC(c2cccc([N+](=O)[O-])c2)=CCN1c1ccccc1O`, the Potency result in test [2], in test [4] and in test [10] was “inactive” in each case. Also, the compound was classed as inactive in test [3], in [5], in test [6], in test [7], in [8] and in test [9].
Consider `O=C(Nc1ccc(Cl)cc1)Nc1ccc(Cl)c(Cl)c1`, for which, in test [1], the outcome was inactive.
On to `Brc1ccc([C@H]2CN3CCSC3=N2)cc1`, for which the Potency result in [2] and in test [10] was “inactive” throughout. Besides, the call in [3], in [5], in [6], in test [7], in test [8] and in test [9] was inactive.
Turning to `C[N+](C)(C)CCO`, the Potency result in test [2], in [4] and in test [10] was “inactive” in each case. The result in test [3], in test [5], in test [6], in test [7], in [8] and in [9] was inactive.
For `NC(N)=NCCCCN=C(N)N`, the Potency result in test [2], in test [4] and in test [10] was “inactive” each time. The result in test [3], in test [5], in [6], in [7], in [8] and in test [9] was inactive.
`Clc1ccc2c(c1)N=C(N1CCNCC1)c1ccccc1N2`: the result in test [3] and in test [5] was inactive. Also, the Potency result in test [4] is “inactive”. Further, the Potency in test [10] is 562 nM (active).
`O=[N+]([O-])c1ccc(O)c2ncccc12`: the outcome in test [1] was inactive.
Take `CN(C)c1cc2c(Nc3ccc4c(cnn4Cc4ccccc4)c3)ncnc2cn1`: the Potency entry in [2] and in test [10] was “inactive” in each case. Moreover, the outcome in [5], in test [6], in test [7], in test [8] and in test [9] was inactive.
As to `CCCCCCCCCCCCCCCC[n+]1ccccc1`, the result in test [1] was inactive.
On to `O=[N+]([O-])c1ccc(-c2nc(-c3ccc(F)cc3)c(-c3ccncc3)[nH]2)cc1`, for which the Potency result in [2] and in [10] was “inactive” in each case. In addition, the compound was called inactive in [3], in test [5], in test [6], in [7] and in test [8]. The Potency in test [4] was 31.6 µM (active).
On to `CC(C)N(CCC(=O)c1ccc2ccccc2c1)Cc1ccccc1`, for which the Potency is 7.52 µM (active) in [2] and 44.7 µM (active) in test [4]. Besides, the outcome in [3], in test [5], in test [7], in [8] and in [9] was inactive.
`N[C@@H](Cn1ccc(=O)c(O)c1)C(=O)O`: the Potency entry in test [2], in test [4] and in test [10] was “inactive” in each case. For the same compound, the compound was called inactive in test [3], in test [5], in test [8] and in test [9].
